Data: PubChem BioAssay (NCI)
The panel holds about 79,000 compounds, 15% with a hit somewhere; the sample as a whole holds those more often. Values without a mark were called inactive. Active and inactive are the calls of the source. Cut-off read from the data, not from the text of the source: active = growth inhibition above about 70%; inactive = the rest. Where a SMILES comes first, the peptide text is derived from it. The star is where a group is joined. ONp = O=[N+]([O-])c1ccc(O*)cc1; Tos = Cc1ccc(S(=O)(=O)*)cc1

What was measured:
[1] = NCI Yeast Anticancer Drug Screen. Data for the rad50 strain (AID 155);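 note: 0% = growth of vehicle-only cultures of the same strain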; conditions: S. cerevisiae rad50 strain growth inhibition; at 50.0 µM; stronger effect = higher value
Method in brief: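 Compounds were tested on a yeast strain with an engineered DNA damage repair alteration; the reported value is growth inhibition normalised to vehicle treatment.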

[2] = NCI Yeast Anticancer Drug Screen. Data for the mec2-1 strain (AID 157); conditions: S. cerevisiae mec2-1 strain, at 50.0 µM, stronger effect = higher value
Method in brief: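 Mutant yeast (mec2-1) grown with compound; growth inhibition relative to vehicle control reported.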

[3] = NCI Yeast Anticancer Drug Screen. Data for the sgs1 mgt1 strain (AID 161);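 note: 0% = growth of cultures given vehicle only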; conditions: S. cerevisiae sgs1 mgt1 strain, at 50.0 µM, stronger effect = higher value
Method in brief: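 Percent growth inhibition was derived by comparing compound-exposed mutant yeast with vehicle-exposed cultures. The strain carries alterations in DNA damage repair.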

[4] = NCI Yeast Anticancer Drug Screen. Data for the cln2 rad14 strain (AID 165);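 note: 0% = growth equal to vehicle treated cultures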; conditions: S. cerevisiae cln2 rad14 strain, at 50.0 µM, stronger effect = higher value
Method in brief: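 Readout is yeast growth inhibition versus vehicle-treated controls, using a strain with cln2 and rad14 alterations exposed to compound.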

[5] = NCI Yeast Anticancer Drug Screen. Data for the bub3 strain (AID 167); conditions: S. cerevisiae bub3 mutant strain, at 50.0 µM, stronger effect = higher value
Method in brief: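 Growth of a checkpoint-deficient yeast mutant is measured after compound exposure. Values represent inhibition relative to vehicle.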

[6] = NCI Yeast Anticancer Drug Screen. Data for the mlh1 rad18 strain (AID 175); conditions: S. cerevisiae mlh1 rad18 strain growth inhibition; at 50.0 µM; stronger effect = higher value
Method in brief: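 Genetically defined yeast (DNA repair-deficient) exposed to compounds; growth inhibition determined relative to vehicle.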

SMILES: Oc1ccccc1C=Nc1ccc(I)cc1.Oc1ccccc1C=Nc1ccc(I)cc1.[Co]
- growth inhibition [1]: 15.8%
- growth inhibition [2]: 23.1%
- growth inhibition [3]: 18.6%
- growth inhibition [4]: 9.45%
- growth inhibition [5]: 17.6%
- growth inhibition [6]: 36.8%

SMILES: COC1=C(N=[N+]=[N-])C(=O)c2ccccc2C1=O
- growth inhibition [1]: 38%
- growth inhibition [2]: 8.95%
- growth inhibition [3]: 7.25%
- growth inhibition [4]: -34.2%
- growth inhibition [5]: -6.8%
- growth inhibition [6]: 16.1%

SMILES: CN(C)Cc1ccc2ccccc2c1
- growth inhibition [1]: 0.2%
- growth inhibition [2]: 7.1%
- growth inhibition [3]: 9.95%
- growth inhibition [4]: -39.1%
- growth inhibition [5]: 6.85%
- growth inhibition [6]: -14.3%

SMILES: O=S(=O)(c1cnccc1N1CCN(CCO)CC1)N1CCCC1
- growth inhibition [1]: 6.4%
- growth inhibition [2]: -11.2%
- growth inhibition [3]: 8.5%
- growth inhibition [4]: -7.6%
- growth inhibition [5]: 3.05%
- growth inhibition [6]: -1.5%

SMILES: c1ccc(C23c4ccccc4C2c2ccccc23)cc1 (stereo not drawn)
- growth inhibition [1]: 14.3%
- growth inhibition [2]: 11.9%
- growth inhibition [3]: 22.2%
- growth inhibition [4]: 10.2%
- growth inhibition [5]: 18.3%
- growth inhibition [6]: 13.9%

SMILES: COc1cc(/C=C/C(=N\NC(=S)NN)c2sc(NNC(C)=O)nc2C)ccc1O
- growth inhibition [1]: 22.5%
- growth inhibition [2]: -4.5%
- growth inhibition [3]: 21.7%
- growth inhibition [4]: 9.1%
- growth inhibition [5]: 15.5%
- growth inhibition [6]: 19.2%

SMILES: COC1CC(C)(NC(=O)C(F)(F)F)C2OC(c3ccccc3)OCC2O1 (stereo not drawn)
- growth inhibition [1]: -25%
- growth inhibition [2]: -17.7%
- growth inhibition [3]: -41.4%
- growth inhibition [4]: -35%
- growth inhibition [5]: -3.85%
- growth inhibition [6]: -9.65%

SMILES: CC(C)(C)OC(=O)C1CCC/C1=N/Nc1ccc([N+](=O)[O-])cc1[N+](=O)[O-] (stereo not drawn)
- growth inhibition [1]: -38.3%
- growth inhibition [2]: -46%
- growth inhibition [3]: 10.3%
- growth inhibition [4]: 24.2%
- growth inhibition [5]: 20.7%
- growth inhibition [6]: -11.6%

SMILES: Cc1ccc(-n2c(O)c(N=Nc3ccccc3)c(=O)n(-c3ccccc3)c2=S)cc1
- growth inhibition [1]: 20.1%
- growth inhibition [2]: -15.7%
- growth inhibition [3]: 51.4%
- growth inhibition [4]: -30.7%
- growth inhibition [5]: -9.2%
- growth inhibition [6]: -9.85%

SMILES: CCOC(=O)c1nnc(C)[nH]c1=O
- growth inhibition [1]: 13.4%
- growth inhibition [2]: -5.5%
- growth inhibition [3]: -14.5%
- growth inhibition [4]: -43.9%
- growth inhibition [5]: -2.8%
- growth inhibition [6]: 15%

SMILES: CC1=NN(C(=O)c2cccnc2)C(=O)C1N=Nc1ccc(S(=O)(=O)N=C(N)N)cc1 (stereo not drawn)
- growth inhibition [1]: 4.8%
- growth inhibition [2]: -14.6%
- growth inhibition [3]: -12.4%
- growth inhibition [4]: -6.5%
- growth inhibition [5]: 0%
- growth inhibition [6]: -21.9%

SMILES: N#CC(C#N)=C1C=Cc2ccccc2O1
- growth inhibition [1]: 27.9%
- growth inhibition [2]: -1.35%
- growth inhibition [3]: 0.9%
- growth inhibition [4]: 5.15%
- growth inhibition [5]: -1.4%
- growth inhibition [6]: 43.9%

SMILES: Cc1ccc(S(=O)(=O)NCC(=O)NCC(=O)Oc2ccc([N+](=O)[O-])cc2)cc1 (Tos-Gly-Gly-ONp)
- growth inhibition [1]: 52.7%
- growth inhibition [2]: 13%
- growth inhibition [3]: 42.2%
- growth inhibition [4]: 18.8%
- growth inhibition [5]: 2%
- growth inhibition [6]: 16%

SMILES: COc1cc2c(c3c1CCC(C)(C)O3)Cc1c(cc(OC)c(OC)c1CCC(C)(C)O)O2
- growth inhibition [1]: 41.8%
- growth inhibition [2]: -3.9%
- growth inhibition [3]: 3.6%
- growth inhibition [4]: 0.4%
- growth inhibition [5]: 3%
- growth inhibition [6]: 7.6%

SMILES: O=C1CCC(N2C(=O)C3C4CCC(CC4)C3C2=O)C(=O)N1 (stereo not drawn)
- growth inhibition [1]: 2.75%
- growth inhibition [2]: -12.9%
- growth inhibition [3]: -14.9%
- growth inhibition [4]: -1.65%
- growth inhibition [5]: -2.65%
- growth inhibition [6]: -16.2%

SMILES: C[C@]12CCC(=O)C(O)=C1CCC2=O
- growth inhibition [1]: 2.6%
- growth inhibition [2]: -7.35%
- growth inhibition [3]: -5.3%
- growth inhibition [4]: -14.9%
- growth inhibition [5]: 3.8%
- growth inhibition [6]: 4.5%

SMILES: Nc1cc(Cl)c(N(CCO)C2=NCCN2)c(Cl)c1
- growth inhibition [1]: 3.8%
- growth inhibition [2]: -3.25%
- growth inhibition [3]: 3.05%
- growth inhibition [4]: -12.2%
- growth inhibition [5]: 1.3%
- growth inhibition [6]: -5.75%

SMILES: CC(C)(CCCCC(C)(C)NC1=NCCO1)NC1=NCCO1
- growth inhibition [1]: -0.2%
- growth inhibition [2]: -8.8%
- growth inhibition [3]: 9.9%
- growth inhibition [4]: -20.6%
- growth inhibition [5]: -4.45%
- growth inhibition [6]: -9.4%

SMILES: C=CCNC(=S)Nc1cccc(O)c1
- growth inhibition [1]: -8.05%
- growth inhibition [2]: -11.6%
- growth inhibition [3]: -11.6%
- growth inhibition [4]: -31.8%
- growth inhibition [5]: -10.9%
- growth inhibition [6]: -2.55%

SMILES: CC(C)CCCC(C)C1CCC2C3CC=C4CC(OC(=O)Nc5ccc(S(=O)(=O)N6CCCCC6)cc5)CCC4(C)C3CCC12C (stereo not drawn)
- growth inhibition [1]: 2.3%
- growth inhibition [2]: 2.45%
- growth inhibition [3]: 1.65%
- growth inhibition [4]: -5.8%
- growth inhibition [5]: -3.75%
- growth inhibition [6]: 6.45%

SMILES: Cc1cc(COCCN(C)C)on1
- growth inhibition [1]: -3.5%
- growth inhibition [2]: 14.2%
- growth inhibition [3]: 14.9%
- growth inhibition [4]: -3.95%
- growth inhibition [5]: 11.8%
- growth inhibition [6]: 4.35%

SMILES: N#CS[C@@H]1CCC[C@H]1O
- growth inhibition [1]: -0.85%
- growth inhibition [2]: -6.25%
- growth inhibition [3]: -18.5%
- growth inhibition [4]: -18%
- growth inhibition [5]: 1.65%
- growth inhibition [6]: -20.1%

SMILES: Cc1nnc(-c2ccccc2)s1
- growth inhibition [1]: 15.1%
- growth inhibition [2]: 12.3%
- growth inhibition [3]: -3.2%
- growth inhibition [4]: 12.1%
- growth inhibition [5]: -10.6%
- growth inhibition [6]: -7.45%

SMILES: CC1=CC2(C)OC3C(=O)N(c4ccc(Cl)cc4)C(=O)C3C2N=C1 (stereo not drawn)
- growth inhibition [1]: -7.65%
- growth inhibition [2]: -22.9%
- growth inhibition [3]: -24%
- growth inhibition [4]: 9.6%
- growth inhibition [5]: -20.1%
- growth inhibition [6]: -3.35%

SMILES: COc1cccc(/C=C/c2cc3c(cc2Br)OCO3)c1
- growth inhibition [1]: 3.3%
- growth inhibition [2]: -3.35%
- growth inhibition [3]: 2.55%
- growth inhibition [4]: 3.65%
- growth inhibition [5]: 1.9%
- growth inhibition [6]: -6.3%

SMILES: Cc1noc(N)c1Sc1ccc(Br)cc1
- growth inhibition [1]: 98.7% (active)
- growth inhibition [2]: 98.8% (active)
- growth inhibition [3]: 99% (active)
- growth inhibition [4]: 98.5% (active)
- growth inhibition [5]: 98.8% (active)
- growth inhibition [6]: 99.1% (active)

SMILES: Cc1cc[n+](C(C)CCC(C)[n+]2ccc(C)cc2)cc1 (stereo not drawn)
- growth inhibition [1]: 25.2%
- growth inhibition [2]: 20.5%
- growth inhibition [3]: 42.5%
- growth inhibition [4]: 27%
- growth inhibition [5]: 14.2%
- growth inhibition [6]: 11.8%

SMILES: Cc1cc(N(C)c2ccccc2)nc(N(C)c2ccccc2)n1
- growth inhibition [1]: -24.4%
- growth inhibition [2]: -16.6%
- growth inhibition [3]: -6.05%
- growth inhibition [4]: -14.6%
- growth inhibition [5]: -23.3%
- growth inhibition [6]: -61.5%

SMILES: c1ccc2c(c1)oc1ccc3nsnc3c12
- growth inhibition [1]: 7.25%
- growth inhibition [2]: -7.45%
- growth inhibition [3]: 13.8%
- growth inhibition [4]: -1.45%
- growth inhibition [5]: 20.1%
- growth inhibition [6]: -10.3%

SMILES: O=C(NCCO)C(=O)NCCO
- growth inhibition [1]: 5.25%
- growth inhibition [2]: -13.3%
- growth inhibition [3]: 5.7%
- growth inhibition [4]: -9.35%
- growth inhibition [5]: -2.55%
- growth inhibition [6]: 17.6%

SMILES: O=C(c1ccc([N+](=O)[O-])cc1)c1cc2ccccc2oc1=O
- growth inhibition [1]: -12.1%
- growth inhibition [2]: -8.5%
- growth inhibition [3]: -9.85%
- growth inhibition [4]: -73%
- growth inhibition [5]: -18.4%
- growth inhibition [6]: -9%

SMILES: COC(=O)N/N=C(\C(=O)Nc1cccc([N+](=O)[O-])c1)c1nc2ccc([N+](=O)[O-])cc2[nH]c1=O
- growth inhibition [1]: 8.65%
- growth inhibition [2]: -7.75%
- growth inhibition [3]: 25%
- growth inhibition [4]: 14.8%
- growth inhibition [5]: -17.1%
- growth inhibition [6]: -1.25%

SMILES: NC1CCC(P(=O)(O)O)CC1 (stereo not drawn)
- growth inhibition [1]: -0.35%
- growth inhibition [2]: 3.45%
- growth inhibition [3]: -4.75%
- growth inhibition [4]: -9.65%
- growth inhibition [5]: -6.2%
- growth inhibition [6]: -5.1%

SMILES: COc1ccc([C@@]23Oc4cc(OC)cc(OC)c4[C@]2(O)[C@H](O)[C@H](C(=O)N(C)C)[C@H]3c2ccccc2)cc1
- growth inhibition [1]: 91.8% (active)
- growth inhibition [2]: 93.5% (active)
- growth inhibition [3]: 92.8% (active)
- growth inhibition [4]: 91.5% (active)
- growth inhibition [5]: 91.3% (active)
- growth inhibition [6]: 91.1% (active)

SMILES: CCOC(=O)c1ccc(NC(=O)/C=C/c2ccccc2)cc1
- growth inhibition [1]: -4.55%
- growth inhibition [2]: 11.4%
- growth inhibition [3]: 17.4%
- growth inhibition [4]: -24.3%
- growth inhibition [5]: 30.1%
- growth inhibition [6]: 6.3%

SMILES: Nc1ccccc1N1C(=O)C(Cl)=C(Cl)C1=O
- growth inhibition [1]: 39.5%
- growth inhibition [2]: 5.4%
- growth inhibition [3]: 21.5%
- growth inhibition [4]: 14.2%
- growth inhibition [5]: 3%
- growth inhibition [6]: 44%

SMILES: CCCCCc1ccccc1OCC1CO1 (stereo not drawn)
- growth inhibition [1]: 6.75%
- growth inhibition [2]: -9.15%
- growth inhibition [3]: -17.6%
- growth inhibition [4]: 11.6%
- growth inhibition [5]: 5.1%
- growth inhibition [6]: 27.2%

SMILES: O=c1cccccc1Cl
- growth inhibition [1]: 14.8%
- growth inhibition [2]: -41.6%
- growth inhibition [3]: 20.9%
- growth inhibition [4]: 5.6%
- growth inhibition [5]: 40.8%
- growth inhibition [6]: 11.6%
